Compound activity from PubChem.
In the library only some 21% were active in any assay of this set; here they are far more common.
D3 ag: qHTS of D3 Dopamine Receptor Agonist: qHTS; D(3) dopamine receptor (Homo sapiens), P35462; D3R DiscoveRx beta-arrestin cells, luminescence, 90 min; max activation, %; hit rate 0.58% among 410,000; in the data active = max activation above about 30%
Target sequence (P35462 whole entry, looked up): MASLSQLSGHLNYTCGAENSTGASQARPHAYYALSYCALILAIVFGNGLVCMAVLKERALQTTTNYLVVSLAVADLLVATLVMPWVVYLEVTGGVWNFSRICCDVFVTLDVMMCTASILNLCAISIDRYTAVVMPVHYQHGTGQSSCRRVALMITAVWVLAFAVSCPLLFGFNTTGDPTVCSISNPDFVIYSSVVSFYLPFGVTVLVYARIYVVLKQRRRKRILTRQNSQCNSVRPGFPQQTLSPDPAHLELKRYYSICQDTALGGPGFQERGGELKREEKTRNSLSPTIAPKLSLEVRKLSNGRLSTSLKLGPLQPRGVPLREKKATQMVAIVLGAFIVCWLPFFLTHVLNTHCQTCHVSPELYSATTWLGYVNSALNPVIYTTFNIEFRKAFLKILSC
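Agonist-mode cell screen: cells plated at 1500/well and incubated overnight at 37 °C, then exposed to library compounds for 90 min at 37 °C. Detection reagent was added for 30–60 min at room temperature, and luminescence was read.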
IL1B secr inh: qHTS for Inhibitors of Inflammasome Signaling: IL-1-beta AlphaLISA Primary Screen. activity change, % at 57.5 µM. THP-1 LPS/ATP IL-1B secretion, AlphaLISA, 16 h; hits give low values. hit rate 4.7% among 360,000; in the data active = activity change below about -50%; inconclusive = mostly about -30% to -49%
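THP-1 cells pretreated 1 hr with compounds (up to 57.5 uM final), then stimulated with LPS (250 ng/mL final) plus ATP (1.25 mM final); secreted IL-1B measured by AlphaLISA after 16 hr, decreased signal indicating inhibition.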
DT40 TDP1 no CPT: qHTS for Inhibitors of human tyrosyl-DNA phosphodiesterase 1 (TDP1): qHTS in cells in absence of CPT; DT40 Tdp1-/- hTDP1 cells, no CPT, ATP luminescence, 48 h; Potency, µM (top dose mostly 46.2 µM), usual class: inhibitors; hit rate 15% among 420,000; AID 686978, 2013; note: nearly all actives have a fitted effect of over 55% in size
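Chicken DT40 Tdp1-/- cells stably complemented with human TDP1 were seeded at 400 cells/well with DMSO in place of 20 nM camptothecin. After compound pinning, cells grew at least 48 hr at 37 °C; viability read by CellTiter-Glo luminescence.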
DT40 TDP1 CPT: qHTS for Inhibitors of human tyrosyl-DNA phosphodiesterase 1 (TDP1): qHTS in cells in presence of CPT | chicken DT40 Tdp1-/-;hTDP1 cells + 20 nM CPT, ATP luminescence, 48 h | Potency, µM (doses to about 46.2 µM), actives largely listed as inhibitors | hit rate 12% among 420,000 | AID 686979, 2013; note: nearly all actives have a fitted effect of over 55% in size
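Chicken DT40 Tdp1-/- cells complemented with human TDP1, 400 cells/well, exposed to compounds plus 20 nM camptothecin for at least 48 h at 37 C; viability read as ATP content by CellTiter-Glo luminescence.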
ClpP mod: qHTS Assay for Activators of ClpP; purified B. subtilis ClpP, FRET peptide cleavage, 20 min; ATP-dependent Clp protease proteolytic subunit (Bacillus subtilis (strain 168)), P80244; hit rate 1.9% among 340,000; Potency, µM (doses to about 57.5 µM); active = well fitted falling curve with a large enough effect; inconclusive = small, poorly fitted or top-dose-only effect; inactive = no such curve, though single readings can be large or run the other way; note: the source files actives as falling curves though it sought activators and does not explain the sign; nearly all actives have a fitted effect of over 65% in size
Target sequence (P80244 whole entry, looked up): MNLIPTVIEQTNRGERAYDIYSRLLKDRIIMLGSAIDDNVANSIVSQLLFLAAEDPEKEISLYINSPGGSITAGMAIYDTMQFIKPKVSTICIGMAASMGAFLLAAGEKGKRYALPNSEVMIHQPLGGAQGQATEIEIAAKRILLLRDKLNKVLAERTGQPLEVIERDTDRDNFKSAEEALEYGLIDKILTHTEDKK
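FRET quenching reversal measured ClpP activation: 10 microg/mL B. subtilis ClpP at pH 8 with the FRET-FV decapeptide, read at 430 nm after 320 nm excitation. The 20-min minus 0-min signal was scaled between DMSO/no-enzyme wells and ADEP (5.8 microM final).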
DRD3 antagonist: qHTS of D3 Dopamine Receptor Antagonist: qHTS. D(3) dopamine receptor (Homo sapiens), P35462. D3R cells, DiscoveRx beta-arrestin luminescence, antagonist mode; hits give low values. max response, negative = inhibition, %. hit rate 2.5% among 360,000; in the data active = max response below about -50%; inconclusive = no clear call, values can overlap the other calls
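Cells plated overnight at 1500 cells/well, then exposed to library compounds with dopamine controls for 90 minutes at 37 degrees C. DiscoveRx reagent added for 30–60 minutes at room temperature; luminescence read, quantitative HTS format.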
Of the large screens only hits and unclear results are named; the others gave an inactive call. Unless noted, calls come from the whole dose curve; as a rule, active = well fitted inhibition curve with a large enough effect; inconclusive = small, poorly fitted or top-dose-only effect; inactive = flat fitted curve, though single readings scatter.

CNC(=O)C[C@H]1C(=O)N(CCc2ccccc2)C[C@@H]1C	DRD3 antagonist inconclusive
Cc1ccc(-c2cc(C(=O)N/N=C/c3ccoc3)c3ccccc3n2)cc1	DT40 TDP1 no CPT inconclusive, DT40 TDP1 CPT inconclusive
Cc1ccc(-n2nnc3c(SCC(=O)NCC4CCCO4)ncnc32)cc1 (configuration not stated)	IL1B secr inh -55.6, DT40 TDP1 no CPT 11.6µM, DT40 TDP1 CPT 20.6µM
S=C1NC2=C(CCCC2=C2SCCS2)C(c2ccccc2)N1 (configuration not stated)	IL1B secr inh -84, DT40 TDP1 no CPT 16µM (no result: ClpP mod)
COc1ccc(N(C)S(=O)(=O)c2cccc(C(=O)Nc3nc(C)cs3)c2)cc1	none
Cc1ccccc1NC(=O)c1nn(C)c2c1CS(=O)(=O)c1ccccc1-2	DT40 TDP1 no CPT inconclusive
COc1ccc(NC(=S)N2CCN(c3ccc([N+](=O)[O-])cc3)CC2)cc1OC	DT40 TDP1 no CPT 12µM, DT40 TDP1 CPT 10µM (no result: ClpP mod)
N#CCCn1cc(C(=O)O)c(-c2ccc3ccccc3c2)n1	none
CC(C)[C@H](N)c1nnc(SCC(=O)c2ccc(Cl)cc2)o1	DT40 TDP1 no CPT 13µM, DT40 TDP1 CPT 12µM
CCc1nnc(NC(=O)C(=O)c2cc(C)n(-c3ccccc3)c2C)s1	none (no result: IL1B secr inh, DRD3 antagonist)
COc1ccc(OC)c(NC(=O)CCN2CCCCCC2)c1	none
COC(=O)c1ccc2nc(-c3ccc(F)cc3)c(Cc3cccc(Cl)c3)n2c1	DT40 TDP1 no CPT 18.4µM, DT40 TDP1 CPT inconclusive
OC[C@@H]1CN(Cc2ccc(Cl)cc2)C[C@H](n2cnc3c(NC4CCC4)ncnc32)O1	IL1B secr inh -85, DT40 TDP1 no CPT inconclusive, DT40 TDP1 CPT inconclusive
CCC(=O)N1CCc2cc(Br)cc(S(=O)(=O)N3CCN(c4cc(C)ccc4C)CC3)c21	none (no result: IL1B secr inh, DRD3 antagonist)
CCOc1cccc2sc(N(CCN(C)C)C(=O)c3ccc4c(c3)OCCO4)nc12	DT40 TDP1 CPT inconclusive, DRD3 antagonist -66
O=S(=O)(Nc1ccc(-c2ccc(N3CCCC3)nn2)cc1)c1ccc(Cl)cc1	DT40 TDP1 no CPT inconclusive, DT40 TDP1 CPT 14.6µM (no result: IL1B secr inh, DRD3 antagonist)
Cc1cc(C(=O)COC(=O)C2=COCCO2)c(C)n1-c1ccc2c(c1)OCO2	DT40 TDP1 no CPT inconclusive, DT40 TDP1 CPT inconclusive
CC[C@]12c3[nH]c4cc(-c5ccco5)ccc4c3CCN1C(=O)[C@@H](CC(=O)NCCN1CCOCC1)C[C@@H]2C(=O)N1CCN(C(=O)c2ccco2)CC1	none
O=C(CSc1nc2ccc(Nc3nc(N4CCOCC4)nc(N4CCOCC4)n3)cc2s1)Nc1ccccc1Cl	DT40 TDP1 no CPT inconclusive, DT40 TDP1 CPT 21µM
Cc1ccc(Oc2nc3c(C)cccn3c(=O)c2/C=C(\C#N)C(N)=O)cc1	IL1B secr inh inconclusive, DT40 TDP1 no CPT 13µM, DT40 TDP1 CPT inconclusive
O=C1c2ccccc2C(c2nnnn2-c2ccc3c(c2)OCCO3)N1CCc1c[nH]c2ccccc12 (configuration not stated)	DT40 TDP1 no CPT 15µM, DT40 TDP1 CPT 18µM
COc1ccc(C(=O)N(c2ccc(OC)cc2)S(=O)(=O)c2ccc3c(c2)n(C)c(=O)n3C)cc1	DT40 TDP1 no CPT inconclusive, DT40 TDP1 CPT inconclusive (no result: IL1B secr inh, DRD3 antagonist)
Cc1nc2ccccc2c2oc(C(=O)N3CCCC(C)C3)cc12 (configuration not stated)	DT40 TDP1 no CPT inconclusive, DT40 TDP1 CPT inconclusive
COc1ccc(C[C@](C)(N)C(=O)O)cc1OC	DT40 TDP1 no CPT 2.31µM
Cc1nn(C2CCS(=O)(=O)C2)c(Cl)c1/C=C/C(=O)OCC(N)=O (configuration not stated)	none
CCOc1ccc(-n2c(C)cc(/C=N/NC(=O)C(N)=O)c2C)cc1	none (no result: ClpP mod)
CCOC(=O)C(=CNc1nc(-c2ccc3ccccc3c2)cs1)C(=O)OCC	DT40 TDP1 no CPT inconclusive, DT40 TDP1 CPT inconclusive (no result: ClpP mod)
Cc1ccnc(NC(=S)NC(=O)c2ccco2)c1	none
COc1ccccc1N1CCN(C(=O)c2ccc3[nH]c4c(c3c2)CCCC4)CC1	IL1B secr inh -76, DT40 TDP1 no CPT inconclusive, DT40 TDP1 CPT inconclusive, DRD3 antagonist inconclusive
O=C(Nc1ccc(N2CCOCC2)cc1)C1CCCN(S(=O)(=O)c2ccccc2)C1 (configuration not stated)	DT40 TDP1 no CPT inconclusive, DT40 TDP1 CPT inconclusive
O=C(CSCc1ccc(F)cc1)N1CCc2c([nH]c3ccccc23)C1c1ccc(Cl)cc1 (configuration not stated)	DT40 TDP1 no CPT inconclusive, DT40 TDP1 CPT inconclusive (no result: IL1B secr inh, DRD3 antagonist)
CN1CC[C@]2(CCN3CCc4c(oc5ccccc45)[C@@H]3C2)N(C)C1=O	DT40 TDP1 no CPT 18µM, DT40 TDP1 CPT inconclusive, DRD3 antagonist -58
CN(CC(=O)Nc1cccc(F)c1)C(=O)c1cccc(S(=O)(=O)N2CCN(c3ccc(F)cc3)CC2)c1	DT40 TDP1 no CPT 21µM, DT40 TDP1 CPT 21µM
CCOC(=O)c1cccc(NS(=O)(=O)c2cc3[nH]c(=O)c(=O)[nH]c3cc2C)c1	none (no result: IL1B secr inh, DRD3 antagonist)
CC(=O)Nc1ccc(C(=O)COC(=O)C2CCCCC2)c(F)c1	none
COc1cc(OC)nc(-n2ncc(Br)c(Br)c2=O)n1	IL1B secr inh -96, DT40 TDP1 no CPT 0.82µM, DT40 TDP1 CPT 0.65µM, DRD3 antagonist -86
O=C1c2ccccc2C(Nc2ccc3c(c2)OCCO3)N1Cc1ccccc1 (configuration not stated)	DT40 TDP1 no CPT 16µM, DT40 TDP1 CPT 29µM
CCOC(=O)c1c(C)[nH]c(C)c1S(=O)(=O)N1CCN(c2ccc([N+](=O)[O-])cc2)CC1	DT40 TDP1 no CPT 13µM, DT40 TDP1 CPT inconclusive
CN(C)c1cccc(CNC(=O)c2csc([C@@H]3O[C@H](CO)[C@@H](O)[C@H]3O)n2)c1	DT40 TDP1 no CPT 11.6µM, DT40 TDP1 CPT 13µM
O=C(c1c[nH]c2ccc(S(=O)(=O)N3CCOCC3)cc2c1=O)N1CCCC1	ClpP mod 7.94µM
CCOc1ccc(C(=O)N[C@H](C(=O)NNC(=O)c2cccs2)C(C)C)cc1	none
COc1ccccc1OCc1nc(C#N)c(NCc2ccco2)o1	IL1B secr inh inconclusive
CCN(c1ccccc1)S(=O)(=O)c1ccc2[nH]cc(C(=O)N3CCOCC3)c(=O)c2c1	ClpP mod 31.6µM
Cn1ccc2c(-c3ccc4c(c3)OCCO4)cc3c(c21)C1CCC3C1 (configuration not stated)	DT40 TDP1 no CPT inconclusive, DT40 TDP1 CPT inconclusive
CN1/C(=C\C(=O)CSc2nnc(N)s2)C(C)(C)c2ccccc21	DT40 TDP1 no CPT 21µM, DT40 TDP1 CPT inconclusive (no result: ClpP mod)
Cc1ccccc1Nc1nn2c(=O)c3ccccc3nc2s1	DT40 TDP1 no CPT inconclusive, DT40 TDP1 CPT inconclusive
